aSyn 5UTR act = Activators via SNCA 5'UTR binding, MLPCN; alpha-synuclein 5'UTR reporter, activators screen; activity score, % (tested at 7.5 µM), hits read low; 300,000 tested, 7.1% active; AID 1814; in the data active = activity score below about -60%
Of the large screens only hits and unclear results are named; the others gave an inactive call. The list is a sample of the results.

Cc1ccc(C(=O)Nc2cccc(C(F)(F)F)c2)cc1NC(=O)c1cnnc2ccccc12	none
Cc1c(OCC(=O)NCc2cccnc2)ccc2c3c(c(=O)oc12)CCC3	aSyn 5UTR act -71
Cc1nc(CC(=O)Nc2nc(-c3ccccc3)cs2)cs1	aSyn 5UTR act -66
CCOC(=O)c1nn(-c2ccc(C)c(C)c2)c(=O)c2c(N)scc12	none
Cc1ccc(C=Nc2ccccc2C(N)=O)cc1	aSyn 5UTR act -109.2
Cc1cccc(NC(=O)c2ccc3nccnc3c2)n1	aSyn 5UTR act -76
CCOC(=O)c1ccc(NC(=O)C2C3CCCCC32)cc1 (configuration not stated)	aSyn 5UTR act -184
COc1ccc(Nc2nc(-c3sc(C)nc3C)cs2)c(OC)c1	aSyn 5UTR act -123.6
O/N=C/c1cn(-c2ccccc2)nc1-c1ccc2c(c1)OCCO2	aSyn 5UTR act -72.3
CCc1c(C(=O)OCc2ccccc2)[nH]c(C)c1C	aSyn 5UTR act -117
COc1cccc(N/C=C/C(=O)c2ccc(Br)cc2)c1	aSyn 5UTR act -117
COc1cc2c(cc1NC(=S)Nc1cccc(C)c1)oc1ccccc12	aSyn 5UTR act -124
O=C1CN(c2ccccc2)C(=S)N1C(=O)c1ccccc1	aSyn 5UTR act -153.6
CCOC(=O)c1sc(Nc2ccccc2)nc1C	aSyn 5UTR act -96
COc1ccc(/C=C/C(=O)c2ccc[nH]2)cc1OC	aSyn 5UTR act -146
O=C(CSc1nnnn1C1CCCC1)c1ccc2c(c1)OCCO2	aSyn 5UTR act -102
C=CCNC(=S)NC(=O)c1oc2ccccc2c1C	aSyn 5UTR act -155
O=C(/C=C/c1ccc(F)cc1)NC(=S)Nc1ccccc1O	aSyn 5UTR act -209.9
COc1ccc(OC)c2nc(-c3ccc4c(c3)OCO4)ccc12	aSyn 5UTR act -90
Cc1cccc(C(=O)Nc2ccccc2C(=O)OCC(=O)Nc2ccc(C#N)cc2)c1	aSyn 5UTR act -100
O=C1NC(=S)N/C1=C/C=C/c1ccccc1	aSyn 5UTR act -91.5
Cc1ccc(NC(=O)NCCCc2ccccc2)cc1	aSyn 5UTR act -90
CCOC(=O)c1cc(-c2ccccc2)nn1Cc1cc(CC)no1	aSyn 5UTR act -100
COc1ccc(C2CC(c3ccc4ccccc4c3)=NN2C(=O)COC(=O)C2CCC(=O)N2)cc1 (configuration not stated)	aSyn 5UTR act -151.9
Clc1ccc(-c2nnn(Cc3nc4ccccc4s3)n2)cc1	aSyn 5UTR act -138.5
Nc1c(C(=O)NC2CCCC2)sc2nc(-c3cccs3)ccc12	aSyn 5UTR act -73.5
CC1CCCC(C)N1C(=O)CSc1nc2ccccc2s1 (configuration not stated)	aSyn 5UTR act -99
COc1cc(C(=O)N=c2sc3ccccc3n2C)cc(OC)c1OC	aSyn 5UTR act -103
Nc1nc(NC(=O)c2ccco2)nn1-c1ccccc1	aSyn 5UTR act -65.7
O=c1cc(COc2ccccc2[N+](=O)[O-])nc2sccn12	aSyn 5UTR act -83
Cn1c(=NC(=O)c2ccco2)sc2ccccc21	aSyn 5UTR act -126
Nc1nc(COc2ccc3ccccc3c2)cs1	aSyn 5UTR act -79
CC(C)(C)c1nnc(NC(=S)Nc2ccccc2)s1	aSyn 5UTR act -166.9
Cc1ccc(SCC(=O)NC(C)(C)C)cc1	aSyn 5UTR act -66
COc1cc2c(cc1NC(=O)c1ccccc1F)CCCC2	aSyn 5UTR act -270.3
COc1cc2[nH]c(C(=O)N3CCc4ccccc43)cc2c(OC)c1OC	aSyn 5UTR act -93.3
COc1ccc(OC)c(Nc2nc(NCCO)c3ccccc3n2)c1	aSyn 5UTR act -68
CC(O)CNc1ncnc2cc(-c3ccc(F)cc3)sc12 (configuration not stated)	aSyn 5UTR act -62
CC(C)NC(=O)c1cc(-c2ccco2)on1	aSyn 5UTR act -139
c1ccc(C2CSc3ccccc3N2)cc1 (configuration not stated)	aSyn 5UTR act -196
Cc1ccc2c(c1)Cc1nc3ccccc3nc1-2	none
Cc1cc(Cl)ccc1OCCCC(=O)N1CCOCC1	aSyn 5UTR act -95
O=C(Nc1nccs1)c1c(O)c2c([nH]c1=O)CCCC2	aSyn 5UTR act -209
O=C(/C=C/c1ccccc1)c1ccccn1	aSyn 5UTR act -135
O=C(Nc1ccccc1C(=O)N/N=C/c1ccncc1)c1ccccc1	aSyn 5UTR act -140.4
Cc1csc(NC(=O)c2cc(C)oc2C)n1	aSyn 5UTR act -128
Cc1cc(C(=O)COC(=O)c2ccc(O)cc2)c(C)n1Cc1ccco1	aSyn 5UTR act -140
CCN(CC)S(=O)(=O)c1cccc(C(=O)NCCc2ccccc2)c1	aSyn 5UTR act -159
O=C(CCc1ccccc1)Nc1ccc2c(c1)OCCO2	aSyn 5UTR act -102
O=C(CCc1nnc(Cc2cccc(C(F)(F)F)c2)o1)NCCc1ccccc1F	aSyn 5UTR act -71
C#CCN1C(=O)S/C(=C/c2cc(C)n(CC)c2C)C1=O	aSyn 5UTR act -193
Fc1ccc(CSc2nnc(-c3ccco3)o2)cc1	aSyn 5UTR act -117
COc1ccc(-c2cc(C(=O)Nc3ccc(C)c(C)c3)no2)cc1	aSyn 5UTR act -124
CCOC(=O)/C(=C/c1ccccc1)NC(=O)c1ccco1	aSyn 5UTR act -65
Cc1cc(C)nc(Nc2nc(=O)c3ccccc3s2)n1	aSyn 5UTR act -134
O=C1NC(=Nc2ccccc2)S/C1=C/c1cccs1	aSyn 5UTR act -117
COc1ccc(/C(=N/Nc2ncnc3ccccc23)C(=O)O)cc1	aSyn 5UTR act -79
COc1cc(/C=C2/SC(=S)N(CC3CCCO3)C2=O)ccc1O (configuration not stated)	aSyn 5UTR act -95
COc1ccc(C)cc1N=Nc1ccc(O)c2ncccc12	none
CCCc1nnc(NC(=O)c2c(O)c3c([nH]c2=O)CCCC3)s1	aSyn 5UTR act -75
CCOC(=O)C1(Cc2cccc(OC)c2)CCCN(C(=O)c2cc(C)on2)C1 (configuration not stated)	aSyn 5UTR act -110.3
CCn1c(CCc2ccccc2)nc2ccccc21	aSyn 5UTR act -76.4
CCOc1ccc2nc(NC(=O)Cc3cccs3)sc2c1	aSyn 5UTR act -137
COc1ccc(/C=C2/SC(=O)NC2=O)cc1	aSyn 5UTR act -118
Cn1c(-c2ccccc2)cc2c3no[n+]([O-])c3ccc21	aSyn 5UTR act -69
CC(=O)Nc1ccc2nc(NC(=O)c3ccco3)sc2c1	aSyn 5UTR act -96
C/C(=N\NC(=O)c1ccc(Cl)c(Cl)c1)c1ccc(Br)s1	none
CN(/N=C/C=C/c1ccccc1)c1cc(=O)n(C)c(=O)[nH]1	aSyn 5UTR act -65
Cc1ccc2oc(-c3ccc(NC(=O)c4cccnc4)cc3)nc2c1	aSyn 5UTR act -162
O=c1[nH]c2ccccc2nc1/C=C/c1ccc(O)cc1	aSyn 5UTR act -214
Cc1ccc(C2=Nc3ccc(Br)cc3C(c3ccncc3)=NN2)cc1	aSyn 5UTR act -70
Cc1ccc(SCC(=O)Nc2ccc(N3CCN(C)CC3)c(F)c2)cc1	aSyn 5UTR act -82
CC(=O)c1ccc(OCc2cc(C(=O)N3CCC(Oc4ccccc4C)CC3)no2)cc1	aSyn 5UTR act -182
CSc1ccc(-c2nc(CN(C)C3CCOC3)c(C)o2)cc1 (configuration not stated)	aSyn 5UTR act -81
Cc1ccc(-n2ncc3c(SCC(N)=O)ncnc32)cc1C	aSyn 5UTR act -119
CCc1ccccc1NC(=O)c1cc(-c2cccs2)on1	aSyn 5UTR act -125
CC1CCc2c(sc(NC(=O)CSc3ncn[nH]3)c2C#N)C1 (configuration not stated)	none
CCOc1cccc(OCCn2cnc3ccccc3c2=O)c1	aSyn 5UTR act -78.8
CCc1ccc(Oc2coc3cc(OCC(=O)Nc4cc(C)ccc4C)ccc3c2=O)cc1	none
Cc1cc2ccccc2n1CCNC(=O)c1cccs1	aSyn 5UTR act -121

Screening results as filed in PubChem BioAssay.
